Experiments:
Experiment in all cases: thermal shift delta Tm vs DMSO control; higher = stronger stabilization (binding)
Details in all cases: 12.5 µM; protein concentration 2 µM
LOC_OS02G45750-cb003 = system: LOC_OS02G45750-cb003
Method in brief: (§1)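 Compounds dissolved in DMSO were added to purified rice kinase domain constructs, which had been expressed in E. coli, for differential scanning fluorimetry. Each well held 19.5 μl of 2 μM kinase in 100 mM potassium phosphate pH 7.5, 150 mM NaCl, 10% glycerol and 5 × SYPRO Orange. Fluorescence was followed from 25°C to 95°C at a rate of 0.05°C/s. Shifts in Boltzmann-fitted melting temperature are triplicate means relative to DMSO-only protein.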

LOC_OS02G54510-cb004 = system: LOC_OS02G54510-cb004
Method in brief: as §1

LOC_OS03G04050-cb001 = system: LOC_OS03G04050-cb001
Method in brief: as §1

LOC_OS03G12390-cb001 = system: LOC_OS03G12390-cb001
Method in brief: as §1

LOC_OS03G27990-cb004 = system: LOC_OS03G27990-cb004
Method in brief: as §1

LOC_OS03G50450-cb001 = system: LOC_OS03G50450-cb001
Method in brief: as §1

LOC_OS03G50810-cb003 = system: LOC_OS03G50810-cb003
Method in brief: as §1

LOC_OS04G35114-cb001 = system: LOC_OS04G35114-cb001
Method in brief: as §1

LOC_OS04G38480-cb003 = system: T1, LOC_OS04G38480-cb003
T1 sequence (whole entry): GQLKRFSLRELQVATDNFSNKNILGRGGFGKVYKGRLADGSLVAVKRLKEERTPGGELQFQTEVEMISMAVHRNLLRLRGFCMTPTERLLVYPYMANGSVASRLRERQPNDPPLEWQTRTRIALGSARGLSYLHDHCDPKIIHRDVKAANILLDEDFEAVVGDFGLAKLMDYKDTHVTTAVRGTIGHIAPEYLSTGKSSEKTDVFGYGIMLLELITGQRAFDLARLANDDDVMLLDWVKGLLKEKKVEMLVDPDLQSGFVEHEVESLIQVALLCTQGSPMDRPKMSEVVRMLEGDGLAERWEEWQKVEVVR
Method in brief: as §1

LOC_OS04G41100-cb001 = system: T2, LOC_OS04G41100-cb001
T2 sequence (whole entry): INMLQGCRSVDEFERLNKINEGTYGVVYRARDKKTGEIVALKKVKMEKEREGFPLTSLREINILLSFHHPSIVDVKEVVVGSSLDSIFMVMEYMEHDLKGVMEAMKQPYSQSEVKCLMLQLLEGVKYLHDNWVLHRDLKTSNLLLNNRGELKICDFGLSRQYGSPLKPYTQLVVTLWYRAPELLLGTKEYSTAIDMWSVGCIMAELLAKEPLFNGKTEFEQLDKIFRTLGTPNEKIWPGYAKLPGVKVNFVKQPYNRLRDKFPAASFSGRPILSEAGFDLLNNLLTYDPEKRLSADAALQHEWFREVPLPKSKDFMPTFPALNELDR
Method in brief: as §1

SMILES	thermal shift delta Tm (LOC_OS02G45750-cb003) [°C]	thermal shift delta Tm (LOC_OS02G54510-cb004) [°C]	thermal shift delta Tm (LOC_OS03G04050-cb001) [°C]	thermal shift delta Tm (LOC_OS03G12390-cb001) [°C]	thermal shift delta Tm (LOC_OS03G27990-cb004) [°C]	thermal shift delta Tm (LOC_OS03G50450-cb001) [°C]	thermal shift delta Tm (LOC_OS03G50810-cb003) [°C]	thermal shift delta Tm (LOC_OS04G35114-cb001) [°C]	thermal shift delta Tm (LOC_OS04G38480-cb003) [°C]	thermal shift delta Tm (LOC_OS04G41100-cb001) [°C]
OCCn1cc(-c2cnc3nnn(Cc4ccc5ncccc5c4)c3n2)cn1	0.63	0.54	0.84	-0.07	0.33	0.8	0.22	0.87	-0.51	0.57
CCN1CCN(Cc2ccc(C(=O)Nc3ccc(C)c(Oc4ccc5c(c4)CC(=O)N5)c3)cc2C(F)(F)F)CC1	1.5	0.41	0.79	0.12	0.67	1.13	0.7	1.2	1.7	0.5
C=CC(=O)N1CCN(CCCn2c(=O)c(-c3c(Cl)c(OC)cc(OC)c3Cl)cc3cnc(NC)nc32)CC1	1.93	0.21	0.58	-0.09	0.48	0.92	0.26	-0.04	0.5	0.38
NC(=O)c1ccc(N(C(N)=O)c2c(F)cccc2F)nc1-c1ccc(F)cc1F	-0.83	-0.06	0.39	-0.04	0.18	0.14	0.25	0.57	-0.04	0.38
CC(C)(C)c1cc(NC(=O)Nc2ccc(-c3cn4c(n3)sc3cc(OCCN5CCOCC5)ccc34)cc2)no1 [Quizartinib (AC220)]	-0.83	0.02	-0.02	0.08	0.09	-0.11	0.82	0.41	0.67	0.81
CCc1nc(-c2cccc(C)c2)c(-c2ccnc(NC(=O)c3ccccc3)c2)s1	0.74	-0.41	0.27	0.6	0.28	0.06	0.03	1.27	0.74	0.61
CC(C)(C)c1cc(/C=C(\C#N)C(N)=S)cc(C(C)(C)C)c1O [Tyrphostin AG 879]		6.54	0.85	2.51	1	0.98	2.05	1.68	2.13	1.27
CCn1cc(-c2ccnc3[nH]c(-c4cccc(CN(C)C)c4)cc23)c(-c2ccc(NC(=O)N(C)C)cc2)n1	2.5	0.45	0.74	0.47	0.5	0.98	1.14	1.02	1.93	1.22
CC1(C)CNc2cc(NC(=O)c3cccnc3NCc3ccncc3)ccc21 [Motesanib Diphosphate (AMG-706)]	-0.06	1.49	0.4	-0.39	0.2	-0.1	0.3	0.51	0.65	0.6
Cc1ccccc1-n1c(Cn2nc(-c3cccc(O)c3)c3c(N)ncnc32)nc2cccc(C)c2c1=O	-2.16	-0.05	-0.24	-0.5		0.05	0.27	0.34		
Clc1ccc(C2(c3ccc(-c4cn[nH]c4)cc3)CCNCC2)cc1	-0.2	0.04	0.31	0.47	0.05	0.32	0.32	0.57	0.33	0.38
COC(=O)c1ccc2c(c1)NC(=O)/C2=C(\Nc1ccc(N(C)C(=O)CN2CCN(C)CC2)cc1)c1ccccc1 [Nintedanib (BIBF 1120)]	2.59	0.74	0.2	2.83	1.25	0.03	2.2	6.69	0.23	0.7
C[C@H](CN(C)C)Oc1nc(Nc2cc3cccc(Cl)c3cn2)cnc1C#N	2.56	0.35	0.34	1.56	0.61	0.13	1.33	1.48	1.13	0.28
CNC(=O)c1ccc(Nc2ncc(C(F)(F)F)c(NCc3nccnc3N(C)S(C)(=O)=O)n2)cc1	9.52	1.99	0.04	5.45	3.54	2.16	4.32	5.66	2.85	1.45
Nc1ccc(C(=O)Nc2cccc(-c3nc(N4CCOCC4)c4oc5ncccc5c4n3)c2)cn1	0.01	0.01	1.54	0.36	0.09	0.25	0.09	0.9	0.66	0.52
COc1cc(CCc2cc(NC(=O)c3ccc(N4CC(C)NC(C)C4)cc3)n[nH]2)cc(OC)c1 (stereo not given)	7.06	0.23	0.27	1.22	1.11	0.29	4.8	5.76	0.62	1.99
CC(C)CCN1c2nc(Nc3cc(F)c(O)c(F)c3)ncc2N(C)C(=O)C1C (stereo not given)	3.25	1.91	0.57	7.92	3.82	2.58	3.02	3.84	4.5	1.29
Cc1ccc(C(=O)Nc2ccc(CN3CCN(C)CC3)c(C(F)(F)F)c2)cc1C#Cc1cnc2[nH]ncc2c1 [GZD824 Dimesylate]	10.6		0.96	3.54	1.61	1.08	6.3	1.99	1.28	2.67
Cc1[nH]c(/C=C2\C(=O)Nc3ccc(S(=O)(=O)N(C)c4cccc(Cl)c4)cc32)c(C)c1C(=O)N1CCN(C)CC1	0	0.59	0.42	2.96	0.14	-0.1	0	7.25	5.89	0.68
N#CC[C@H](C1CCCC1)n1cc(-c2ncnc3[nH]ccc23)cn1	0.42	1.39	0.15	2.16	0.41	0.17	0.46	0.65	1.14	0.66
CN(C)C/C=C/C(=O)Nc1cc2c(Nc3ccc(F)c(Cl)c3)ncnc2cc1O[C@H]1CCOC1 [Afatinib (BIBW2992)]	0.69	-0.42	0.26	1.35	0.99	0.05	0.86	4.16	0.66	0.51
COc1cc(C(=O)N2CCC(N3CCN(C)CC3)CC2)ccc1Nc1ncc2c(n1)N(C)c1ccccc1C(=O)N2C	1.73	0.29	0.41	3.59	0.46	0.37	0.68	0.65	3.81	0.27

SMILES	thermal shift delta Tm (LOC_OS02G45750-cb003) [°C]	thermal shift delta Tm (LOC_OS02G54510-cb004) [°C]	thermal shift delta Tm (LOC_OS03G04050-cb001) [°C]	thermal shift delta Tm (LOC_OS03G12390-cb001) [°C]	thermal shift delta Tm (LOC_OS03G27990-cb004) [°C]	thermal shift delta Tm (LOC_OS03G50450-cb001) [°C]	thermal shift delta Tm (LOC_OS03G50810-cb003) [°C]	thermal shift delta Tm (LOC_OS04G35114-cb001) [°C]	thermal shift delta Tm (LOC_OS04G38480-cb003) [°C]	thermal shift delta Tm (LOC_OS04G41100-cb001) [°C]
Cn1ncc(Cl)c1-c1cc(C(=O)N[C@H](CN)Cc2ccc(F)c(F)c2)oc1Cl	1.04	-0.14	0.46	1.31	0.14	0.74	0.51	0.52	1.58	0.63
CCn1c2ccccc2c2cc(Nc3ccnc(NCCCN4CCOCC4)n3)ccc21	0.77	0.13	0.05	-0.48	0.11	0.22	0.04	1.09	1.71	0.46
CN1CCN(c2ccc(-c3ccncc3-c3cc(F)c(O)c(F)c3)cc2)CC1	0.61	0.42	0.42	-0.07	0.3	0.59	0.5	1.01	1.07	0.43
Cc1ccc(NC(=O)c2cccc(N(C)C)c2)cc1NC(=O)c1ccc(O)cc1	0.7	0.45	0.56	0.34	0.26	0.28	0.7	0.46	0.87	0.23
COc1ccc(-c2ccc3c(N4CCOC[C@@H]4C)nc(N4CCOC[C@@H]4C)nc3n2)cc1CO	0.67	0.38	0.33	-0.12	0.09	0.41	0.18	0.4	-0.21	0.57
COc1cc2nccc(Oc3ccc(NC(=O)C4(C(=O)Nc5ccc(F)cc5)CC4)cc3)c2cc1OC	1.97	1.19	0.5	0.4	0.27	0.3	0.76	1.45	2.61	0.93
Nc1nccc(Oc2ccc3c(C(=O)Nc4cccc(C(F)(F)F)c4)cccc3c2)n1	-1.33	0.78	0.37	-0.16	0.11	-0.18	0.17	0.62	1.77	0.51
CC(C)(CCCCCC(O)CCCCCC(C)(C)C(=O)O)C(=O)O	0.72	0.34	0.51	-0.22	0.25	0.67	0.41	0.9	2.27	0.2
Cc1cc(C(=O)Nc2nc3cccc(Cl)c3n2[C@@H]2CCCCN(C(=O)/C=C/CN(C)C)C2)ccn1 [Nazartinib (EGF816, NVS-816)]	0.42	0.81	0.51	2.23	1.56	0.64	0.51	1.87	2.14	0.6
CC(C)c1ccc2oc3nc(N)c(C(=O)O)cc3c(=O)c2c1 [Amlexanox]	4.41	0.56	0.67	0.45	1.73	1.46	0.21	2.71	1.28	0.49
Cc1ccc(Nc2cc(N[C@@H]3CCCC[C@@H]3N)nnc2C(N)=O)nc1C	2.16	0.73	0.52	2.19	1.5	1.66	1.11	1.06	1.11	0.51
O=C(NC(NC(=S)Nc1ccc(F)c([N+](=O)[O-])c1)C(Cl)(Cl)Cl)C(c1ccccc1)c1ccccc1 (stereo not given)	0.8	1.3	1.21	1.23	0.49	0.84	1.45	1.31	3.23	0.88
Cn1cc(C2=C(c3ccc(Cl)cc3Cl)C(=O)NC2=O)c2ccccc21	1.02	0.82	0.78	0.98	0.26	0.6	0.67	1.64	1.13	0.96
N#C/C(=C(/N)Sc1ccc(N)cc1)c1ccccc1C(F)(F)F	-0.09	0.03	0.54	-0.46	0.47	-0.3	-0.02	0.28	0.37	0.78
CC(C)=CC[C@@H](O)C1=CC(=O)c2c(O)ccc(O)c2C1=O [Shikonin]	0	-0.56	0.62	-4.26	-2.32	-1.22	0	3.21	-2.82	-0.35
COc1cc(N2CCC(N(C)C)CC2)ccc1Nc1ncc(Cl)c(Nc2ccccc2P(C)(C)=O)n1	2.58	0.23	0.53	10.9	2.49	0.35	5.58	4.67	3.65	0.61
C#Cc1cccc(Nc2ncnc3cc(OC)c(OCCCCCCC(=O)NO)cc23)c1	2.9	1.18	-0.05	2.33	0.11	0.09	1.73	5.97	1.01	0.37
CC(C)(C)c1cc(NC(=O)Nc2ccc(Oc3ccnc4[nH]c(=O)cnc34)cc2F)n(-c2ccccc2)n1	8.1	3.28	0.21	4.04	0.22	0.17	2.66	0.44	2.2	7.51
CN(C)S(=O)(=O)c1ccc2c(c1)/C(=C/c1cc3c([nH]1)CCCC3)C(=O)N2	0	1.15	0.65	0.26	0.61	0.97	0	0	6.35	0.43
Nc1ccc(-c2ccc3ncc4ccc(=O)n(-c5cccc(C(F)(F)F)c5)c4c3c2)cn1 [Torin 2]	2.36	-0.06	0.2	0.23	0.43	0.37	0.92	2.97	0.88	0.27
CC(C)(O)CNc1ncc(-c2ccnc(Nc3ccnc(Cl)c3)n2)c(CC2CC2)n1	2.85	0.6	0.19	-0.18	0.11	0.3	0.65	3.2	1.45	0.65

From the supplement of paper PMC9694430
